Measurements as given in PubChem BioAssay (NCI).
About 83,000 compounds went through this panel and 20% of them were active in at least one assay; those are over-represented in the sample as a whole.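 A percent growth of 40 corresponds to 60% growth inhibition; 0 means no net growth; -100 means all cells died. Active threshold: below 10.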 A number with no mark means an inactive call. Activity calls are given as the source filed them.

Experiments:
Test in all cases: NCI-60 one-dose screen, 48 h (100 = growth as untreated, 0 = no growth, -100 = all killed)
Conditions in all cases: 10 µM
T-47D breast = tested on: T-47D breast
BT-549 breast = tested on: BT-549 breast
SW-620 colon = tested on: SW-620 colon
MCF7 breast = tested on: MCF7 breast
HCT-116 colon = tested on: HCT-116 colon
HCC-2998 colon = tested on: HCC-2998 colon
KM12 colon = tested on: KM12 colon
MDA-MB-468 breast = tested on: MDA-MB-468 breast

SMILES | growth (T-47D breast) | growth (BT-549 breast) | growth (SW-620 colon) | growth (MCF7 breast) | growth (HCT-116 colon) | growth (HCC-2998 colon) | growth (KM12 colon) | growth (MDA-MB-468 breast)
CN1CCN(c2ccc(Nc3nc(NCCNC(=O)c4ccc(C(F)(F)F)cc4)c4sccc4n3)cc2)CC1 | -6.48% (active) | -13.9% (active) | 4.68% (active) | -44.4% (active) | 15.2% | -22.5% (active) | 31.4% | 5.65% (active)
O/N=C(\CSc1nnc(-c2c[nH]c3ccccc23)n1-c1ccccc1)c1ccc(Br)cc1 | 5.96% (active) | -72.7% (active) | -86.3% (active) |  | -36.3% (active) | -66.5% (active) | 2.11% (active) | -94.5% (active)
COc1ccc2nc(Cl)c(-c3cc(-c4ccccc4)nc(N)n3)cc2c1 | 30.6% | -11.1% (active) | -60.2% (active) | 4.28% (active) | -92.1% (active) | 62.6% | -0.39% (active) | 14.9%
C=C1CC[C@H](C(=C)C)[C@H]2C=C(C)C(=O)C3=C(C(=O)[C@@](C)(O)C3)[C@H]12 | -59.3% (active) | -43.7% (active) | -53.3% (active) | -70.5% (active) | 12.2% | -84.4% (active) | -73.9% (active) | -69.5% (active)
CCNCCCn1c2c(c3cc(OC)c(OC)cc3c1=O)C(=O)c1cc3c(nc1-2)OCO3 | 31.6% | 36.2% | 38.7% | -88.9% (active) | -70.2% (active) | 20% | 33.7% | -36.2% (active)
O=C1Nc2ccc(F)cc2/C1=C/c1cccc(OCc2ccccn2)c1 | 45% | 24.1% | -0.341% (active) | 3.16% (active) | 1.75% (active) | 74.1% | 15.4% | -5.96% (active)
CN1CCN(c2ccc(Nc3nc(NCCCNC(=O)c4ccc(Cl)cc4)c4sccc4n3)cc2)CC1 | 41.9% | 80.1% | 93% | 49.1% | 15.1% | 91.3% | 68.7% | 68.3%
O=C(Nc1ccc(OCC(=O)c2ccccc2)cc1)Nc1ccc(Cl)c(C(F)(F)F)c1 | 3.26% (active) | 33.7% | 32% | 35% | 29.6% | 28.6% | 1.99% (active) | -5.5% (active)
O=S(=O)(Nc1ncccn1)c1ccc(-n2c(-c3ccc(Br)cc3)nc(-c3ccccc3)c2-c2ccccc2)cc1 | 2.77% (active) | 8.3% (active) | 48.5% | 28.6% | 34.5% | 39.7% | 27.7% | 24.3%
O=C(CN1CCN(c2ncnc3c2cnn3-c2ccccc2)CC1)Nc1nncs1 | 27.9% | -85.9% (active) | -23.9% (active) | 16.1% | 8.23% (active) | 59.7% | 4.55% (active) | -39.8% (active)
Cn1cc(-c2cc(N)n3nc(-c4c[nH]c5ccc(Br)cc45)cc3n2)c2cccnc21 | -75.7% (active) | -83.7% (active) | -78.6% (active) | -78.5% (active) | -87.9% (active) | -97.8% (active) | -78.3% (active) | -92.1% (active)
Cc1ccc(C(C)C)cc1NC(=O)c1ccccc1O | 22% | -2.14% (active) | 62.8% | 40.2% | 34.6% | 47.5% | 48.5% | 40%
CC(=O)Nc1nc(-c2ccc(N3CCN(C)CC3)c(NS(=O)(=O)c3ccc(C(F)(F)F)cc3)c2)cs1 | 25.4% | -29.4% (active) | -41.6% (active) | 6.99% (active) | -75.8% (active) | 15.4% | 2.44% (active) | -29.3% (active)
CC1CC(c2ccc(N(C)C)cc2)=NN1c1nc(O)c(C2=c3cc(Br)ccc3=NC2=O)s1 (configuration not stated) | 66.7% | 85% | 78.9% | 78.6% | 66.8% | 32.1% | 73.2% | 54.2%
COc1ccc2[nH]c(O)c(N=NC(=O)COc3ccc(NC(=O)Nc4ccc(Cl)cc4)cc3)c2c1 | 83.8% | 76% | 4.49% (active) | 1.75% (active) | -33.8% (active) | -14.3% (active) | 4.25% (active) | -52.3% (active)
N#Cc1ccc(-c2nn(-c3ccc(C(=O)O)cc3)cc2CNc2ccc(Oc3ccccc3)cc2)cc1 | 22.6% | -5.49% (active) | 59.3% | 59.8% | 16.7% | 11.5% | 16.3% | 103%

SMILES | growth (T-47D breast) | growth (BT-549 breast) | growth (SW-620 colon) | growth (MCF7 breast) | growth (HCT-116 colon) | growth (HCC-2998 colon) | growth (KM12 colon) | growth (MDA-MB-468 breast)
O=C(N/N=C/c1ccc(B(O)O)o1)c1[nH]c2ccc(Br)cc2c1-c1ccccc1 | 36.4% | 41% | 26.2% | 13.8% | 7.23% (active) | 8.58% (active) | 15.4% | -3.94% (active)
COc1cc2c3c(n(CCCN4CCOCC4)c(=O)c2cc1OC)-c1nc2c(cc1C3=O)OCO2 | 14.5% | 4.91% (active) | 22.2% |  | 15.6% | 37.7% | 32.1% | -29% (active)
C=CCn1c(SCC(=O)Nc2ccc(C(=O)/C=C/c3ccccc3)cc2)nnc1-c1c[nH]c2ccccc12 | 20.8% | 45.6% | -28.2% (active) | -67.7% (active) | -52.4% (active) | -69.4% (active) | 6.81% (active) | -7.8% (active)
Cc1ccc(S(=O)(=O)c2nc(-c3ccccc3)oc2S(=O)(=O)CC(=O)N2CCCC2)cc1 | -70.4% (active) | -24.4% (active) | -68.1% (active) | -40.7% (active) | 0.73% (active) | -91.1% (active) | 40.8% | -91.8% (active)
O=C(CNc1nc(-c2ccccc2)cs1)Nc1ccc([N+](=O)[O-])cc1Cl | 12.5% | 8.83% (active) | 23.2% |  | 21.4% | 7.28% (active) |  | -30.3% (active)
CC[C@@]1(O)C(=O)OCc2c1cc1n(c2=O)Cc2c-1nc1cc(F)c(C)c3c1c2[C@@H](N)CC3 | -3.93% (active) | -10.7% (active) | 8.5% (active) | 8.66% (active) | 0.118% (active) | -45.4% (active) | 3.85% (active) | 
Cc1cccc(NC(=O)CSc2nc3ccc(F)cc3c(=O)n2-c2ccc(Cl)cc2)c1C | 91.5% | 32% | 80.1% | 69.5% | 44.8% | 94.5% | 88.8% | 80.7%
O=C(NO)c1ccc(CNC(=O)[C@H]2Cc3c([nH]c4ccccc34)[C@H](c3ccccc3)N2)cc1 | -17.7% (active) | 55.4% | -43.7% (active) | 14.4% | 10.1% | 16.9% | 31.1% | -6.19% (active)
COc1cccc(C(N)=Nc2ccc(OCCCCCCn3cncn3)cc2)c1 | 46.1% | 20.5% | 38.1% | 19.2% |  | 18.5% | 18.6% | 17.5%
Oc1ccc(/C=C2\CCCc3cc4ccc(O)cc4[o+]c32)c(O)c1 | 18.3% | 23.3% | 20.5% | 10.8% | 15.7% | 31% | 6.02% (active) | -13.8% (active)
C=C1CCC2C3(C)COC(c4c(F)cccc4F)OC3CCC2(C)C1CC(O)C1=CCOC1=O (configuration not stated) | 47.6% | -9.18% (active) | 3.41% (active) | 19% | -31.2% (active) | 52.1% |  | 66.1%
CCN1CCN(Cc2ccc(NC(=O)c3cccc(-n4cc(-c5ccc(NC(C)=O)nc5)nn4)c3)cc2C(F)(F)F)CC1 | 100% | 144% | 109% |  | 86.3% | 115% |  | 
Cc1ccc(-c2nc3ccc(C(=O)N=Nc4c(O)[nH]c5ccc([N+](=O)[O-])cc45)cc3[nH]2)cc1 | 51.8% | 98.7% | 42.2% | 65.9% | 12.7% | 54% | 104% | 59%
CCCCSc1nc(Nc2ccc(/C(C)=N/NC(N)=S)cc2)c(C#N)c(-c2ccc(F)cc2)n1 | 46.8% | 31.5% | 67.7% | 41.3% | 36.3% | 66.9% | 60.2% | -1.25% (active)
CO[C@@H]1CSS[C@H]1Cn1nc(-c2ccc(Oc3ccccc3)cc2)c2c(N)ncnc21 | 17.8% | 63.8% | 96.7% |  | 31.7% | 91.6% | 60% | 11.6%
